The list is not random: actives were taken first. Their share in the collection is about 5%.
Vaccinia mCherry – inhibitors of vaccinia virus infection (mCherry reporter signal). 0.63% of 310,000 active. Vaccinia virus mCherry reporter infection, fluorescence. Potency, µM (highest dose often 36.5 µM), for inactives: at the highest dose activity change, negative = inhibition, usual class: inhibitors; calls by dose curve; tested in A549 cells; also: potency is read from the fitted curve at half-maximal effect; nearly all actives have a fitted effect of over 35% in size
Tb PYK inh – blocks Trypanosoma brucei pyruvate kinase; Q57TT1; TbPYK enzyme, Kinase-Glo Plus ATP luminescence, 45 min; Potency, µM (highest dose often 76.8 µM), inactives show top-dose activity, negative = inhibition, hits mostly inhibitors; 0.12% of 410,000 active; AID 624173; also: potency is read from the fitted curve at half-maximal effect; nearly all actives have a fitted effect of over 50% in size
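T. brucei PYK with substrate was exposed to pin-transferred compounds across a concentration series, then started with 130 uM ADP (final). After 45 min at room temperature, Kinase-Glo Plus luminescence was read, normalized and curve-fitted.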
LmPK inhibitor – blocks Leishmania mexicana pyruvate kinase activity. Q27686. purified LmPK, Kinase-Glo ATP luminescence, 1 h. Potency, µM (series often up to 57.5 µM), for the others: top-dose activity change, negative = inhibition, usual class: inhibitors. 0.37% of 290,000 active. AID 1721; also: potency is read from the fitted curve at half-maximal effect
Target sequence (Q27686 whole entry, looked up): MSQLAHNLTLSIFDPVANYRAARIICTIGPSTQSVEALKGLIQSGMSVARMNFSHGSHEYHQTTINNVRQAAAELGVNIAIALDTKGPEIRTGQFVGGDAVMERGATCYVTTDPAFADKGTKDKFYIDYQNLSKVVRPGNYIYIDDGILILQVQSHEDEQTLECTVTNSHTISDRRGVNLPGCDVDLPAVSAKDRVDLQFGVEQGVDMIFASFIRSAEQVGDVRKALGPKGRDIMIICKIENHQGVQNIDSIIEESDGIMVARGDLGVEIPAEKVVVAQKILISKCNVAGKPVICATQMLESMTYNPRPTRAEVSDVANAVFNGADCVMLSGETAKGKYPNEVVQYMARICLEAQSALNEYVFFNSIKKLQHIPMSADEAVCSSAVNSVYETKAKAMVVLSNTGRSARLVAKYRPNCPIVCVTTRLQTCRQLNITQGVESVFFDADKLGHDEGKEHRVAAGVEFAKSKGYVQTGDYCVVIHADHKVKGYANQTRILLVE
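Screened at intermediate enzyme activity to detect both inhibitors and activators: LmPK at 0.1 nM, with a 0.5 nM enzyme column as activation reference. PEP 0.5 mM, ADP 0.1 mM; ATP detected by luminescence after 1 h.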
HCMV inh – human cytomegalovirus inhibition; HFF cells, HCMV-luciferase reporter, 72 h; active compounds read low; activity change, negative = inhibition, % at 57.5 µM; 4.5% of 410,000 active; AID 1259415; in the data active = activity change below about -60%; inconclusive = no clear call, values can overlap the other calls; inactive = above about -39%
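Steps: HFFs plated, 16 h 37C; compounds added; HCMV-luciferase added to MOI 1 PFU/cell; 72 h 37C; OneGlo reagent, 5 min room temperature; luminescence read, normalized to controls.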
Vaccinia Venus – inhibitors of vaccinia virus (Venus reporter) | Vaccinia virus Venus reporter expression, fluorescence | Potency, µM (doses to about 36.5 µM), inactives show top-dose activity change, negative = inhibition, actives largely listed as inhibitors | 0.46% of 330,000 active; calls by dose curve; tested in A549 cells; also: potency is read from the fitted curve at half-maximal effect; nearly all actives have a fitted effect of over 30% in size
Starred values were filed as active, the others as inactive; i = inactive; ? = inconclusive; / = no result given; [ ] = dose if it differs, or a comment. Unless noted, calls follow the shape of the dose curve; as a rule, active = well fitted curve in the direction sought with a large enough effect; inconclusive = small, poorly fitted or top-dose-only effect, or another doubt; inactive = no such curve, though single readings can be large; an effect the other way counts as inactive or inconclusive. % is scaled to controls: 0 for no effect and ±100 for the full control effect.

SMILES	Vaccinia mCherry	Tb PYK inh	LmPK inhibitor	HCMV inh	Vaccinia Venus
O=C(Nc1ccc(F)cc1)c1cc(S(=O)(=O)N2CCCCC2)ccc1F	/	-2.2%	6.2%	-24.0	/
S=c1[nH]nc(-c2ccco2)n1-c1cccc2ccccc12	-16.4%	2.82µM*	7.94µM*	1.3	-6.5%
COc1ccc(-c2csc(NC(C)c3nc4cc(Cl)c(N5CCCCC5)cc4n3CCCO)n2)cc1 (stereo not given)	8.91µM*	6.2%	/	0.2	?
O=c1cc(Nc2ccc3c(c2)OCO3)[nH]c(=O)n1-c1ccc(Br)cc1	?	-0.6%	-0.1%	-77.7*	?
Cc1nn(C)c(C)c1/C=C(/C(=O)C(C)(C)C)n1cncn1	-14.5%	2.3%	-3.5%	-98.4*	-1.1%
CN(C)S(=O)(=O)c1ccc(C(=O)Nc2nnc(-c3cccs3)o2)cc1	/	2.6%	2.9%	?	/
Cc1nc(N)nc(COc2ccccc2)n1	-10.9%	-3.1%	-3.8%	10.6	-17.7%
O=C(Nc1cccc(-c2csc(Nc3ccc(Cl)cc3)n2)c1)c1ccccc1	?	-0.3%	-6.7%	-22.4	?
CC(C)=CCC/C(C)=C/CNC(=O)C[C@H]1C[C@H](C(=O)N2CCCCC2)[C@@]2(C)c3[nH]c4cc(-c5ccco5)ccc4c3CCN2C1=O	?	-4.1%	/	-12.1	?
CCOC(=O)C1(Cc2ccc(Cl)cc2)CCN(Cc2ccon2)CC1	/	-5.5%	5.3%	-65.6*	/
CCN(CC)C(=O)[C@H]1C[C@H](CC(=O)NC/C=C(\C)CCC=C(C)C)C(=O)N2CCc3c([nH]c4cc(-c5ccco5)ccc34)[C@]12C	?	-2.2%	/	-27.7	12.6µM*
O=C(NCCOc1ccccc1)c1ccccc1Cl	-7.9%	0.7%	0.1%	?	-6.8%
COc1cc2c(C(F)(F)F)c(-c3ccc(C#N)cc3)oc(=O)c2cc1OC	i	3.2%	/	-2.8	-4.3%
COc1ccc2nc(NC(=O)Nc3ccccc3OC)sc2c1	?	-1.7%	0.7%	64.1	-20.6%
CCCCC(CC)C(=O)Nc1ccc(S(=O)(=O)N2CCCC2)cc1 (stereo not given)	/	-3.4%	6.4%	14.6	/
CCCCC(CC)CNC(=O)c1cc2ccccc2c(=O)o1 (stereo not given)	-5.8%	-5.1%	0.0%	-19.4	-1.3%
CC(=O)Oc1ccc(C(=O)OCC(=O)c2c(N)n(C)c(=O)n(C)c2=O)cc1OC(C)=O	-14.6%	-1.2%	3.0%	-26.2	-7.6%
CN(C)CCN1C(=O)c2cccc3cc([N+](=O)[O-])cc(c23)C1=O	1.12µM*	-2.1%	/	-97.6*	?
COc1ccc(C(=O)NCc2nc(-c3cccc(NC(=O)c4ccc(C)s4)c3)oc2C)cc1	-11.1%	/	/	/	0.0%
c1ccc(CCCCc2ccncc2)cc1	-22.4%	0.9%	/	-63.0*	-7.6%
CCNC(=S)N/N=C/c1ccc(C#N)cc1	?	0.8%	13.1%	-61.7*	-19.1%
COC(=O)C(Cc1ccc(N(CCCl)CCCl)cc1)N=Cc1ccccc1O (stereo not given)	-23.3%	-9.6%	0.7%	-103.5*	?
CCSc1ncc(Cl)c(C(=O)N(Cc2ccccc2)Cc2ccco2)n1	i	-1.2%	/	-99.7*	-23.0%
CCCCNS(=O)(=O)c1ccc(NC(=O)c2c(-c3ccccc3)noc2C)cc1	-4.1%	-3.4%	/	-16.1	-6.3%
Cc1[nH]n(-c2ncc(-c3ccccc3)s2)c(=O)c1C(c1ccc(Br)cc1)C(C#N)C#N (stereo not given)	-12.3%	-18.1%	0.7%	89.8	-12.3%
SMILES	Vaccinia mCherry	Tb PYK inh	LmPK inhibitor	HCMV inh	Vaccinia Venus
Cc1cc(C)c(S(=O)(=O)/N=C2\C=CC(=O)C(Cl)=C2)c(C)c1	/	-29.5%	10.5%	/	/
CN(C)C(=O)c1cccc(-c2cnc3c(NC=O)cc(-c4cccc(F)c4)cn23)c1	?	-9.4%	/	49.0	-17.9%
CCOC(=O)c1sc(NC(=O)Nc2ccccc2Cl)cc1C	?	-12.2%	-29.9%	-73.8*	10µM*
CC(=O)N1CC(C)Sc2ccc(S(=O)(=O)NCc3ccc(F)cc3)cc21 (stereo not given)	/	0.3%	-0.3%	?	/
CC(C(=O)c1ccc(-c2ccccc2)cc1)[n+]1cccc(NC(=O)c2ccccc2)c1 (stereo not given)	-14.0%	-0.1%	2.6%	-98.9*	-16.6%
CCOC(=O)C(NC(=O)C(Cc1ccc(N(CCCl)CCCl)cc1)NC(C)=O)C(C)C (stereo not given)	i	-5.3%	2.2%	54.3	-5.6%
Cc1cccc(NC(=O)CSc2nc3ccccc3nc2N2CCCCC2)c1	-5.7%	1.3%	-0.1%	-84.0*	4.8%
O=C(Nc1ccc(Nc2ccncc2)cc1)c1ccc([N+](=O)[O-])cc1	-5.6%	2.3%	5.4%	-90.4*	-19.0%
Cc1cc(Cl)c(S(=O)(=O)N2CCN(c3ccc(F)cc3)CC2)cc1OCC(N)=O	-6.7%	2.1%	3.4%	-23.5	-27.5%
COc1ccc(Cl)cc1NC(=O)NC(C)C	/	-0.4%	0.8%	-100.8*	/
O=c1c2c(nc3c(-c4ccc(Cl)cc4)c[nH]n13)CCC2	-6.3%	-2.0%	1.9%	-76.6*	-25.8%
CCc1cc[n+](-c2nc([O-])sc2C=O)cc1	-3.8%	-9.1%	-4.0%	14.3	5.6%
CCOC(=O)N1CCN(C(=O)C(NC(=O)c2ccc(C(C)(C)C)cc2)C(C)C)CC1 (stereo not given)	/	0.9%	/	-61.7*	/
CCc1cnc2c(c1SC(C(C)=O)C(=O)N(C)C)c(=O)n(C)c(=O)n2C (stereo not given)	-4.1%	14.1µM*	/	-24.2	-2.7%
O=C(Nc1nc(-c2ccc(Br)cc2)cs1)c1cccnc1	-4.8%	1.3%	-1.8%	-63.6*	-3.4%
Cc1cc2sc3ccc(C#CC4(O)CCCCC4)cc3c(=O)c2cc1C	?	3.8%	/	-95.5*	-21.9%
COc1ccc([N+](=O)[O-])cc1NC(=O)c1ccc(C)o1	-10.1%	-7.4%	0.8%	-103.0*	-3.0%
Cc1ccc([N+](=O)[O-])cc1S(=O)(=O)Nc1cccc(S(=O)(=O)Nc2ccccc2C(=O)O)c1	-3.2%	-8.5%	/	26.4	-7.2%
CCN1C(=O)C(CC(=O)Nc2ccc(OC)cc2)N(CCCN2CCN(c3ccc(OC)cc3)CC2)C1=S (stereo not given)	10µM*	-5.6%	8.6%	-7.1	?
C#CCOCCOCCOCCNc1nc(N2CCN(C(=O)CCCCCCCCCCNC(=O)Cn3cc(C[C@@H](C)O)nn3)CC2)nc(N2CCN(C(=O)CCCCCCCCCCNC(=O)[C@@H](CCSC)n3cc(CCO)nn3)CC2)n1	i	0.1%	/	/	?
CCc1nc2ccccc2nc1N1CCN(S(=O)(=O)c2c(C)cc(Cl)cc2C)CC1	/	1.4%	-8.4%	-24.9	/
C=Cn1cc[n+](CC(=O)c2ccc(C)cc2)c1	-3.7%	2.5%	-3.4%	-68.4*	-12.7%
Cc1ccc(C)c(-n2c(-c3ccco3)n[nH]c2=S)c1	-12.9%	?	/	-13.8	2.4%
Clc1ccc2c(N/N=C/c3cccnc3)ccnc2c1	?	-3.8%	-4.2%	?	-20.5%
COc1ccc(N2CCN(C(=O)CSc3nc4c(c(=O)n(C)c(=O)n4C)n3C(C)C)CC2)cc1	-0.3%	-6.8%	2.5%	-29.1	-4.8%
COc1ccc2nc(NC(=O)Nc3cccc4ccccc34)sc2c1	/	-26.3%	2.9%	-76.2*	/
C[C@]12CCC3C(CC[C@@H]4CC(=O)CC[C@]34C)C1CC[C@@H]2O (stereo not given in full)	?	2.9%	/	-20.7	-12.5%

Compound activity as filed in PubChem BioAssay.
